{
  "source": "PubChem BioAssay AID745",
  "about": "(Emory University Molecular Libraries Screening Center, 2007)",
  "note": "Screen size: about 33,000 compounds; about 40 (0.1%) were called active. Only a selection was taken, and actives are over-represented in it overall. A number with no mark means an inactive call. No stated cut-off is given here; in the data, active means z-score below about -3; inactive means the rest.",
  "data": [
    {"assay": "inhibitors of measles virus growth in cells, primary screen, measles RdRp inhibitor project, cell-based, single point, HTS (AID 745)", "details": "infected Vero cells, GFP fluorescence, 64 h; stronger effect = lower value", "values": [
      {"smiles": "CC(C)CC(=O)N1CCN(Cc2cccc(Cl)c2)CC1", "z-score": "-4 (active)"},
      {"smiles": "O=C(Nc1ncnc2sc3c(c12)CCCC3)c1ccccc1", "z-score": 0.41},
      {"smiles": "COC(=O)c1sc(=S)n(-c2ccc(OC)c(Cl)c2)c1N", "z-score": 0.31},
      {"smiles": "Cc1ccc(-n2nc3c(c2NC(=O)c2ccccc2F)CS(=O)(=O)C3)c(C)c1", "z-score": -0.44},
      {"smiles": "O=[N+]([O-])c1ccc(C=Nc2ccc(-c3nc4ccccc4o3)cc2)s1", "z-score": -1.32},
      {"smiles": "COc1ccc(-c2c(C(F)(F)F)oc3cc(O)ccc3c2=O)cc1", "z-score": 0.21},
      {"smiles": "O=C1NCCCCC1Nc1ccc(N2C(=O)CCCC2=O)cc1[N+](=O)[O-]", "note": "(centres undefined)", "z-score": -1.9},
      {"smiles": "O=C(Nc1ccccc1-c1nc2ccccc2s1)c1ccc(S(=O)(=O)N2CCCCCC2)cc1", "z-score": 0.69},
      {"smiles": "CCOc1sc2nc(C)n(CC(=O)Nc3ccc(N(C)C)cc3)c(=O)c2c1C", "z-score": -1.08},
      {"smiles": "O=C1CCCc2oc3c(cc(NS(=O)(=O)c4ccc(Cl)cc4)c4ccccc43)c21", "z-score": -0.4},
      {"smiles": "O=C(CN1C(=O)c2cccc3cccc1c23)N1CCCCCC1", "z-score": 0.09},
      {"smiles": "Cc1cccc(C)c1NC(=O)CSc1ccc([N+](=O)[O-])cn1", "z-score": 0.01},
      {"smiles": "CN1CCN(C(=O)c2cnn3c(C(F)(F)F)cc(-c4ccc(Br)cc4)nc23)CC1", "z-score": -0.34},
      {"smiles": "O=C(NCc1ccccc1)c1ccc2c(=O)n(-c3ccccc3)c(=S)[nH]c2c1", "z-score": 0.39},
      {"smiles": "COC(=O)c1ccc(Sc2ccc(C)cc2)c([N+](=O)[O-])c1", "z-score": 0.34},
      {"smiles": "COc1ccc(C=Cc2nc3ccccc3[nH]2)cc1", "z-score": -0.15},
      {"smiles": "COC(=O)c1c(NC(=O)c2ccc(S(=O)(=O)N3CC(C)CC(C)C3)cc2)sc2c1CC(C)(C)NC2(C)C", "note": "(centres undefined)", "z-score": -0.34},
      {"smiles": "O=C(Nc1c(C(=O)N2CCC(Cc3ccccc3)CC2)cnn1-c1ccccc1)c1ccc(Br)cc1", "z-score": 0.43},
      {"smiles": "COc1ccccc1-n1c(C)nc2cc(C(=O)NCc3cccnc3)ccc21", "z-score": 1.95},
      {"smiles": "CCCCc1ccc(C(=O)Nc2ccc3nc(N4CCN(C)CC4)cc(C)c3c2)cc1", "z-score": -0.21},
      {"smiles": "Cc1cc(C)cc(NC(=O)c2cnn3c(C(F)(F)F)cc(-c4ccco4)nc23)c1", "z-score": 0.42},
      {"smiles": "S=c1[nH]c(-c2ccc(Cl)cc2)cn1-c1cccc(Cl)c1", "z-score": -0.55},
      {"smiles": "CC1=C(C(=O)N2CCOCC2)C(c2cccc(Cl)c2)C2=C(CCCC2=O)N1", "note": "(centres undefined)", "z-score": 0.7},
      {"smiles": "Cc1ccc(Cl)cc1N1CCN(C(=O)CCCn2c(=S)[nH]c3cc4c(cc3c2=O)OCO4)CC1", "z-score": 1.87},
      {"smiles": "O=C(c1ccc(-n2c(=S)[nH]c3ccccc3c2=O)cc1)N1CCN(C2CCCCC2)CC1", "z-score": -0.06},
      {"smiles": "Cc1ccc(C)c(OCCc2c(C)n[nH]c2C)c1", "z-score": 0},
      {"smiles": "CC1CCC(NS(=O)(=O)c2ccc3c(c2)oc(=O)n3C)CC1", "note": "(centres undefined)", "z-score": -0.87},
      {"smiles": "CCOP(=O)(Cc1cc(C(C)(C)C)c(O)c(C(C)(C)C)c1)OCC", "z-score": -1.02},
      {"smiles": "CCOC(=O)c1c(C)oc2ccc(N(C(=O)c3ccccc3Cl)S(=O)(=O)c3cccc([N+](=O)[O-])c3)cc12", "z-score": -0.28},
      {"smiles": "CCOC(=O)c1c(C)nc2c(C#N)c(C)n(-c3ccccc3)c2c1-c1ccc(Br)cc1", "z-score": 3.74},
      {"smiles": "COc1cccc(OC)c1C(=O)Oc1cccc2ccc(C)nc12", "z-score": -0.39},
      {"smiles": "O=C(O)c1ccc(-n2cnnn2)cc1", "z-score": 1.04},
      {"smiles": "Cc1ccc(C(=O)Nc2ccc(Br)cn2)cc1C", "z-score": -0.15},
      {"smiles": "COc1ccc(C2C(C(=O)Nc3ccccc3F)=C(C)NC3=C2C(=O)CCC3)cc1OC", "note": "(centres undefined)", "z-score": 0.03},
      {"smiles": "COc1cccc(NC(=O)Cn2cc(C(=O)C(F)(F)F)c3ccccc32)c1", "z-score": -0.44},
      {"smiles": "CCC(=O)Nc1cccc(-c2nc3ncccc3o2)c1", "z-score": 0.77},
      {"smiles": "Cc1ccc(S(=O)(=O)n2nc(OC(=O)c3ccc(F)cc3)cc2N)cc1", "z-score": -1.65},
      {"smiles": "Cc1ccccc1CSC1=NCCN1C(=O)C12CC3CC(CC(C3)C1)C2", "z-score": -0.58},
      {"smiles": "Cc1ccc2nc(-c3ccccc3)c(Nc3ccccc3C)n2c1", "z-score": -1.03},
      {"smiles": "COc1ccc(C2/C(=C(\\O)c3ccccc3)C(=O)C(=O)N2CO)cc1", "note": "(centres undefined)", "z-score": -0.38},
      {"smiles": "O=C(NCc1ccc(F)cc1)c1ccc2c(=O)n(C3CCCC3)c(=S)[nH]c2c1", "z-score": -0.53},
      {"smiles": "CCC(C)NC(=O)C1(C)CCC(=O)N1CCN1CCCCCC1", "note": "(centres undefined)", "z-score": -0.27},
      {"smiles": "O=C1NC(c2ccccc2)Oc2ccccc21", "note": "(centres undefined)", "z-score": -0.5},
      {"smiles": "O=C1C(=O)N(c2nccs2)C(c2ccccc2Cl)/C1=C(\\O)c1ccc(F)cc1", "note": "(centres undefined)", "z-score": 1.65},
      {"smiles": "COC(=O)c1c(NC(=O)Cn2cnc([N+](=O)[O-])n2)sc2c1CCCC2", "z-score": -0.06},
      {"smiles": "Cc1ccc(C(=O)CC2(O)C(=O)N(C(C)C)c3ccccc32)c(C)c1", "note": "(centres undefined)", "z-score": -0.29},
      {"smiles": "CCN(CC)C(=O)C1c2cc(OC)c(OC)cc2C(=O)N(C)C1c1ccc(SC)cc1", "note": "(centres undefined)", "z-score": 0.35},
      {"smiles": "O=C1C2C3C=CC(C3)C2C(=O)N1c1ccc(Nc2ccc3c(c2)CCC3)c([N+](=O)[O-])c1", "note": "(centres undefined)", "z-score": -1.35},
      {"smiles": "CN(C)c1ccc(C(O)(c2ccccc2)c2ccccc2)cc1", "z-score": -0.51},
      {"smiles": "CCN1CCN(c2cc(C)c3cc(NC(=O)CCC4CCCC4)ccc3n2)CC1", "z-score": -0.38},
      {"smiles": "Fc1ccccc1CSc1nc(NCC2CCCO2)c2ccccc2n1", "note": "(centres undefined)", "z-score": -1.9},
      {"smiles": "O=c1oc2ccc3ccccc3c2cc1-c1nc(-c2ccccc2)cs1", "z-score": 0.88},
      {"smiles": "O=C(c1oc(=O)c2ccccc2c1-c1ccccc1)N1CCc2ccccc21", "z-score": 0.81},
      {"smiles": "CC(C)CC(=O)N1CCN(Cc2ccccc2Br)CC1", "z-score": 0.09},
      {"smiles": "CCC(=O)N1CCc2cc(Br)cc(S(=O)(=O)N3CCCC(C(=O)N4CCN(c5cccc(C(F)(F)F)c5)CC4)C3)c21", "note": "(centres undefined)", "z-score": -0.33},
      {"smiles": "CCOc1ccc(-c2cc(C(=O)N3CCN(Cc4ccc5c(c4)OCO5)CC3)c3ccccc3n2)cc1", "z-score": 0.33},
      {"smiles": "C=CCN1C(=O)c2ccccc2Sc2ccc(C(=O)NCCOC)cc21", "z-score": 1.28},
      {"smiles": "Cn1c(=O)c(=O)n(C)c2cc(S(=O)(=O)N3CCCc4ccccc43)ccc21", "z-score": -0.1},
      {"smiles": "CCOC(=O)C1CCN(c2nc(-c3cccc(C)c3)nc3ccccc23)CC1", "z-score": -0.19}
    ]}
  ]
}
